From PubChem
Sampled rows, rich in hits. Any-hit rate of the full collection: about 1.9%.
GSTO1 inh: inhibitors of recombinant GSTO1, primary screen, counter-screen for RBBP9 inhibitor project, biochemical, fluorescence polarization | Glutathione S-transferase omega-1 (Homo sapiens), P78417 | activity-based probe fluorescence polarization | inhibition, % at 5.96 µM | 300,000 compounds, 1.1% hits;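 active = inhibition above the campaign mean inhibition plus 3 SD, cut at about 35% in these data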
Target sequence (P78417 whole entry, looked up): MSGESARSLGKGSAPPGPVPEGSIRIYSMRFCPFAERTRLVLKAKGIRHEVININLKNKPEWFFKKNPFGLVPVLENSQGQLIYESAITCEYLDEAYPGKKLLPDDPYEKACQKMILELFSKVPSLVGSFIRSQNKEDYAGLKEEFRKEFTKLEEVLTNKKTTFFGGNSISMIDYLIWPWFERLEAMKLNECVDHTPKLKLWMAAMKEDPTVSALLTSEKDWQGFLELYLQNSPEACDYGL
PME-1 primary: PME-1 inhibitors via competitive probe labeling, primary screen, biochemical, fluorescence polarization, FP-Rh probe, HTS. Protein phosphatase methylesterase 1 (Homo sapiens), Q9Y570. recombinant PME-1. inhibition, % at 5.9 µM. 320,000 compounds, 0.53% hits;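 active = inhibition above the campaign mean of all compounds plus 3 SD, cut at about 26% in these data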;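 also: competitive labeling of PME-1 active site by serine hydrolase directed probe; inhibitors block probe labeling so polarization falls and inhibition rises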
LYPLA1 inh: LYPLA1 inhibitors, primary screen, counter-screen for PME1 inhibitor project, biochemical, fluorescence polarization, FP-Rh probe ABPP | recombinant LYPLA1 | 320,000 compounds, 0.16% hits | AID 2174, 2009 | inhibition, % at 5.9 µM;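 active = inhibition above the mean of all tested compounds plus 3 SD, set per campaign, cut at about 14% in these data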;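 also: inhibitors block serine hydrolase probe labeling of LYPLA1 so polarization falls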
Target sequence (O75608 whole entry, looked up): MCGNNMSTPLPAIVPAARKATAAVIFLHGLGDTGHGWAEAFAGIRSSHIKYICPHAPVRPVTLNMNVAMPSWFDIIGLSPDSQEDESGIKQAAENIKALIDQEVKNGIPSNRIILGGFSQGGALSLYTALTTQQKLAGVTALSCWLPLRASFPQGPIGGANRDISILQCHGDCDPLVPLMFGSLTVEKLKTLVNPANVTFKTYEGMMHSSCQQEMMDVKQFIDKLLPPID
PREPL inh: PREPL enzyme inhibitors, primary screen, biochemical, fluorescence polarization | 320,000 compounds, 0.68% hits | AID 2751, 2010 | inhibition, % at 5.96 µM | recombinant PREPL, fluorescence polarization activity-based probe
LYPLA2 counter: LYPLA2 inhibitors, primary screen, counter-screen for PME1 inhibitor project, biochemical, fluorescence polarization, FP-Rh probe ABPP; Acyl-protein thioesterase 2 (Homo sapiens), O95372; recombinant LYPLA2; inhibition, % at 5.9 µM; 320,000 compounds, 0.38% hits;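 active = inhibition above the screen-wide mean plus 3 SD, limit set per campaign, cut at about 26% in these data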
Fam108B counter: mouse Fam108B serine hydrolase inhibitors, primary screen, counter-screen for RBBP9 inhibitor project, biochemical, fluorescence polarization | recombinant Fam108B, FP-Rh probe fluorescence polarization | AID 1947, 2009 | 300,000 compounds, 0.33% hits | inhibition, % at 9.51 µM;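 active = inhibition above the screen mean inhibition plus 3 SD, computed separately per campaign, cut at about 18% in these data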;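 also: inhibitors lower polarization as less probe binds the enzyme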
PREPL confirm: human PREPL enzyme inhibitors, confirmation, biochemical, fluorescence polarization. shares compounds with PREPL inh. recombinant PREPL, fluorescence polarization activity probe. inhibition, % at 5.96 µM. 2,000 compounds, 67% hits. AID 2803, 2010
Numbers stand for hits; – = inactive; · = no result shown. Rule as the data show it, unless noted: active = inhibition above about 43%; inactive = the rest.

SMILES	GSTO1 inh	PME-1 primary	LYPLA1 inh	PREPL inh	LYPLA2 counter	Fam108B counter	PREPL confirm
O=S(=O)(c1ccc(Cl)c(C(F)(F)F)c1)N1CCN(CC(O)COc2ccccc2F)CC1 (stereo not given)	–	–	–	–	–	–	·
COC(=O)CCC(=O)OC1(C)C(=O)C=C2C=C(C3CC3)N(C(CO)CO)C=C2C1=O (stereo not given)	–	–	–	–	–	–	·
CCC(C)NC(=O)CSc1ccc(S(=O)(=O)N2CCN(Cc3ccccc3)CC2)cn1 (stereo not given)	·	–	–	–	–	·	·
COc1ccc(NC2=NCC(=O)N2Cc2cccs2)cc1	–	–	–	–	–	–	·
O=C(Cc1cccc2ccccc12)Nc1nnc(-c2cccc([N+](=O)[O-])c2)s1	–	–	–	46	–	–	–
CN(c1ccccc1)S(=O)(=O)c1ccc(C(=O)NNC(=O)c2ccccc2F)cc1	·	–	–	–	–	·	·
CC(C)C[C@@H]1CN=C(N)N1C[C@@H]1CCCN1C[C@H](C)N1C[C@@H](Cc2ccccc2)N(CCc2ccc(Cl)c(Cl)c2)C1=N	·	·	·	45	·	·	–
O=Cc1ccccc1OCCOc1ccc([N+](=O)[O-])cc1	–	–	–	43	–	–	–
N#Cc1c(N)nc2c3c(sc(=N)c2c1N)NC(=O)CC3c1ccccc1 (stereo not given)	–	29	–	50	–	–	–
CC#C[C@]1(O)CC[C@H]2[C@@H]3CCC4=CC(=O)CCC4=C3[C@@H](c3ccc(N(C)C)cc3)C[C@@]21C	–	–	–	50	–	–	46
O=C(Nc1ccc(O)cc1)c1cccc(Oc2ccc([N+](=O)[O-])cc2)c1	–	–	–	–	–	–	·
Cc1ccccc1-c1ccc(Nc2ccc(N3CCOCC3)cc2)nn1	–	–	–	59	–	–	53
O=C(Nc1ccc([N+](=O)[O-])cc1)Nc1ccc2c(c1)OCCO2	–	–	–	–	–	–	·
O=C(O)CSc1c2c(nc3cc(C(=O)Nc4cccc(C(F)(F)F)c4)ccc13)CCC2	–	–	–	–	–	–	·
CC(NC(=O)c1ccco1)C(=O)N1CC=C(c2ccccc2)CC1 (stereo not given)	·	·	·	–	·	·	·
O=C(NCCc1ccccc1)c1ccc2c(c1)S(=O)(=O)c1cc(Cl)ccc1C2=O	·	–	–	56	–	·	–
O=C(COC(=O)c1ccc(Br)cc1)NC(=O)NCc1ccccc1	·	–	–	–	–	·	·
O=C1OC[C@H]2CCCN2C(=O)[C@@H](CC(=O)N(CCO)Cc2ccccc2)C/C=C\C[C@H]1Cc1ccc(F)cc1	·	·	·	53.6	·	·	44.6
O=C(C[C@H]1C/C=C\CC[C@H](Cc2ccc(F)cc2)C(=O)OC[C@H]2CCCN2C1=O)N[C@@H](CO)Cc1ccccc1	·	·	·	61.1	·	·	53.0
O=C(N/C=C/c1ccccc1)c1ccccc1	–	–	–	–	–	–	·
COc1ccc(NS(=O)(=O)c2ccc(NN=Cc3ccc(C(=O)O)cc3)c([N+](=O)[O-])c2)cc1	·	·	·	45.1	·	·	–
CN1CCN(c2ccc(NC(=O)c3ccc4ccccc4c3)cc2)CC1	–	–	–	–	–	–	·
O=C1OC[C@@H]2CCCN2C(=O)[C@H](CC(=O)N(CCO)Cc2ccccc2)C/C=C\CC[C@H]1Cc1ccc(F)cc1	·	·	·	–	·	·	·
COC(=O)CCC(=O)OC1(C)C(=O)C=C2C=C(C3CC3)N(Cc3ccc(OC)cc3)C=C2C1=O (stereo not given)	–	–	–	59.4	–	–	–
Cc1ccc(C)c(NC(=O)CCC(=O)N/N=C/c2ccc3c(c2)OCO3)c1	–	–	–	–	–	–	·
SMILES	GSTO1 inh	PME-1 primary	LYPLA1 inh	PREPL inh	LYPLA2 counter	Fam108B counter	PREPL confirm
CCCCCC(=O)N=Nc1c(O)[nH]c2ccc([N+](=O)[O-])cc12	–	–	–	–	–	–	·
CC(C)CC1NC(=O)c2ccc(Cl)cc2-n2c1nc1ccc(Cl)cc1c2=O (stereo not given)	·	·	·	–	·	·	·
Cc1ccc(OC(=O)c2ccc(N3CCOCC3)c([N+](=O)[O-])c2)cc1	–	–	–	–	–	–	·
CC(C)COc1ccc(C(=O)NC(CC(C)C)C(=O)O)cc1 (stereo not given)	–	–	–	–	–	–	·
N#CC1=C(N)OC2=C(C(=O)CCC2)[C@]12C(=O)N(CC(N)=O)c1ccccc12	–	–	–	–	–	–	·
O=C1C2CCCCN2C(=O)N1CCCN1CCN(c2ccc(F)cc2)CC1 (stereo not given)	–	–	–	–	–	–	·
O=C(O)c1ccccc1NS(=O)(=O)c1ccc(NN=Cc2ccc(F)cc2)c([N+](=O)[O-])c1	·	·	·	43.6	·	·	–
O=C1OC[C@H]2CCCN2C(=O)[C@@H](CC(=O)N(CCO)Cc2ccccc2)C/C=C\CC[C@H]1Cc1ccc(F)cc1	·	·	·	45.3	·	·	–
CCN(CC)CCC(c1cc(OC)c(OC)c(OC)c1)c1c(O)cc(OC)cc1OC (stereo not given)	–	–	–	44.7	–	–	47.0
C=CCNC(=O)/C(C#N)=C/c1c(N2CCN(c3ccc(OC)cc3)CC2)nc2c(C)cccn2c1=O	–	–	–	57.1	–	–	49.5
O=C1OC[C@@H]2CCCN2C(=O)[C@@H](CC(=O)N(CCO)Cc2ccccc2)C/C=C\C[C@H]1Cc1ccc(F)cc1	·	·	·	52.7	·	·	–
Cc1cc(NC(=O)COC(=O)c2c(Cl)cccc2Cl)no1	·	–	–	–	–	·	·
O=C(C[C@H]1C/C=C\CC[C@@H](Cc2ccc(F)cc2)C(=O)OC[C@H]2CCCN2C1=O)N[C@@H](CO)Cc1ccccc1	·	·	·	53.0	·	·	54.1
CN1CCN(c2ccc(NC(=O)COc3ccc4ccccc4c3)cc2)CC1	–	–	–	52	–	–	58
C=CC[n+]1c(/C=C2\C=Cc3cc(C)ccc3N2CC)ccc2ccccc21	–	–	–	46	–	–	60
COc1ccc(N2CCN(c3nc4c(C)cccn4c(=O)c3/C=C(\C#N)C(N)=O)CC2)cc1	–	–	–	53.6	–	–	52.6
